# Data as given in ChEMBL document CHEMBL1961873, “Compounds: GSK PKIS; Assays: Nanosyn kinase panel” (2012).
# Columns and labels:
# [1] = molecular target: T1, Inhibitor of nuclear factor kappa-B kinase subunit epsilon (Homo sapiens) (UniProt Q14164); details: at 1 µM;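 further: reported values are averaged percent inhibition figures against human IKKε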
# T1 sequence (whole entry): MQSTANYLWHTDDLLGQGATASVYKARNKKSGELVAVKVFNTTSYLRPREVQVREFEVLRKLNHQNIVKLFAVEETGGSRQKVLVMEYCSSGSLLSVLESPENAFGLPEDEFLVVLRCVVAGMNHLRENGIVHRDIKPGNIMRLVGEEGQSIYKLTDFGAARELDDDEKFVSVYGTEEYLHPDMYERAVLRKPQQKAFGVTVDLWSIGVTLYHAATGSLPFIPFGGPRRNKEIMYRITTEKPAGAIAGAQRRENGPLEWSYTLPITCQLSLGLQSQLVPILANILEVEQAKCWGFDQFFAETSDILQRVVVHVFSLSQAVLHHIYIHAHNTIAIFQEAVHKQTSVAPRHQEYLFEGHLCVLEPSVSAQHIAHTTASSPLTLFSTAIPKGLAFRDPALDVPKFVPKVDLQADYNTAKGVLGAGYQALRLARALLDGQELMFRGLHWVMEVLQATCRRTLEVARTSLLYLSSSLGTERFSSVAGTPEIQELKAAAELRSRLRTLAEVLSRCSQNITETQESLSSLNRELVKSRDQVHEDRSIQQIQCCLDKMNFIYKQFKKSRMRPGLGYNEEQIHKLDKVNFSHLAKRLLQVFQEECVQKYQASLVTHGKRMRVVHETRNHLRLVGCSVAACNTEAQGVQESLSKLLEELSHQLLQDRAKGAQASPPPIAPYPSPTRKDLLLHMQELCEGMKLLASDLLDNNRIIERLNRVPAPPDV
# [2] = molecular target: T2, Serine/threonine-protein kinase Nek1 (Homo sapiens) (UniProt Q96PY6); details: at 0.1 µM
# T2 sequence (whole entry): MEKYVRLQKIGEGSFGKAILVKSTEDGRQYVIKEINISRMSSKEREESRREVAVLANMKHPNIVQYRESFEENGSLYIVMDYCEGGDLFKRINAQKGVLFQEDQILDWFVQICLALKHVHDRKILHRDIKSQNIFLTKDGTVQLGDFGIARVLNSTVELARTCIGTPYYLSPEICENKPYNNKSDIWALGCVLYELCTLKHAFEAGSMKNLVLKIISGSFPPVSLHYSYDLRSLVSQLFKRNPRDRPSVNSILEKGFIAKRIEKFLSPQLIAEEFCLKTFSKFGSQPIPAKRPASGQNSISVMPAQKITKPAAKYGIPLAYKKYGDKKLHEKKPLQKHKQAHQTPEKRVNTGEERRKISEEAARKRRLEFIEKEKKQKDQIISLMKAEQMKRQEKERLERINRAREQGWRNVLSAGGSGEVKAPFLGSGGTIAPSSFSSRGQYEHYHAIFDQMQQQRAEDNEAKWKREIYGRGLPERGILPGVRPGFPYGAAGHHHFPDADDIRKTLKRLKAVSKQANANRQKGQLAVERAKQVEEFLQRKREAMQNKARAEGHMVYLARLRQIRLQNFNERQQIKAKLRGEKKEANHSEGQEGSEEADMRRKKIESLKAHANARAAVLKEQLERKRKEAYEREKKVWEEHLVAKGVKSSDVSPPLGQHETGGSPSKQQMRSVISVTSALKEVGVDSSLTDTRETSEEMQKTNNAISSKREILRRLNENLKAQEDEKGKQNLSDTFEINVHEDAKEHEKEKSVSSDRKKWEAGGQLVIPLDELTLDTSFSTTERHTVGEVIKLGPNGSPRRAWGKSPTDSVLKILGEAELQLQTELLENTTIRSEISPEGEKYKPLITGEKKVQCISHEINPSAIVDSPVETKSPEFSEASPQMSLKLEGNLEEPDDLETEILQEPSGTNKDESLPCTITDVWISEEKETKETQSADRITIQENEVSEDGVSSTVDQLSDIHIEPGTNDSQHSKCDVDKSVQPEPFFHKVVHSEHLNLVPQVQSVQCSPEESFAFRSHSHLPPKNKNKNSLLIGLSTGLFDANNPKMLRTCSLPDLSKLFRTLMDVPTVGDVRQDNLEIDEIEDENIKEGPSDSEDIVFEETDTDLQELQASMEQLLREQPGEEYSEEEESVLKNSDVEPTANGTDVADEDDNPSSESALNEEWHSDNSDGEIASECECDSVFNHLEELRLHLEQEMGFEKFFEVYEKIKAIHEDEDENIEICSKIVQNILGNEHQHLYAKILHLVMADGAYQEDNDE
# [3] = molecular target: T2, Serine/threonine-protein kinase Nek1 (Homo sapiens); details: at 1 µM
# [4] = molecular target: T3, Serine/threonine-protein kinase Nek2 (Homo sapiens) (UniProt P51955); details: at 0.1 µM
# T3 sequence (whole entry): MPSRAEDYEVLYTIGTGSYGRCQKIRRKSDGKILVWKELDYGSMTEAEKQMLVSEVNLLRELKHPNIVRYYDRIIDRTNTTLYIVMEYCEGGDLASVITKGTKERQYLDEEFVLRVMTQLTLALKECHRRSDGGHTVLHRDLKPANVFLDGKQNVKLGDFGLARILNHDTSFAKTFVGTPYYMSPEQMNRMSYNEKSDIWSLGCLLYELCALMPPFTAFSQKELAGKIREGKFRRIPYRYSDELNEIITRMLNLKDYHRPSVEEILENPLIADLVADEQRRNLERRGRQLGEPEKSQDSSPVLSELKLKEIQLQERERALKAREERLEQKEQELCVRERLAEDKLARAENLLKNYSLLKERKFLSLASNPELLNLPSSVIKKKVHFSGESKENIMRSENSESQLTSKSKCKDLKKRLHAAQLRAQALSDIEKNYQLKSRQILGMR
# [5] = molecular target: T3, Serine/threonine-protein kinase Nek2 (Homo sapiens); details: at 1 µM
# [6] = molecular target: Serine/threonine-protein kinase Nek6 (Homo sapiens) (UniProt Q9HC98); details: at 0.1 µM
# Sequence of Serine/threonine-protein kinase Nek6 (Homo sapiens) (Q9HC98 whole entry): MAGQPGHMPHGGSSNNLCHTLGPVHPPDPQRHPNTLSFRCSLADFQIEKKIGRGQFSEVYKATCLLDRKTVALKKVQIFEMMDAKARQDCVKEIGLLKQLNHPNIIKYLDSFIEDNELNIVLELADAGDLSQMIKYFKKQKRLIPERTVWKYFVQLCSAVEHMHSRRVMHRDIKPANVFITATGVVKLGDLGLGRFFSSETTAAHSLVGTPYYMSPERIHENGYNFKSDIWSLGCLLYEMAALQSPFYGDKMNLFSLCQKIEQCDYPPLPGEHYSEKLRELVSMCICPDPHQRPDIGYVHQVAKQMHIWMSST
# [7] = molecular target: Serine/threonine-protein kinase Nek6 (Homo sapiens) (UniProt Q9HC98); details: at 1 µM
# [8] = molecular target: Serine/threonine-protein kinase Nek7 (Homo sapiens) (UniProt Q8TDX7); details: at 0.1 µM
# Sequence of Serine/threonine-protein kinase Nek7 (Homo sapiens) (Q8TDX7 whole entry, looked up): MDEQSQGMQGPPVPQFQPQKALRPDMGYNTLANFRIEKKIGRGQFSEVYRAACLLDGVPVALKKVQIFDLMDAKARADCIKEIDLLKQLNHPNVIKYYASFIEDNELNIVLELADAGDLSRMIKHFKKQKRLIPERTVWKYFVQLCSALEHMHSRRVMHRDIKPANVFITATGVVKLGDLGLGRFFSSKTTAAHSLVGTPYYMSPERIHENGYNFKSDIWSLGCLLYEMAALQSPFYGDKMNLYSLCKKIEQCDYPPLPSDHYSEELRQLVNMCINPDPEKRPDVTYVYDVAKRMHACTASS
# [9] = molecular target: Serine/threonine-protein kinase Nek7 (Homo sapiens) (UniProt Q8TDX7); details: at 1 µM
# [10] = molecular target: T4, Serine/threonine-protein kinase Nek9 (Homo sapiens) (UniProt Q8TD19); details: at 0.1 µM;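 further: reported value is the mean percent inhibition of NEK9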
# T4 sequence (whole entry): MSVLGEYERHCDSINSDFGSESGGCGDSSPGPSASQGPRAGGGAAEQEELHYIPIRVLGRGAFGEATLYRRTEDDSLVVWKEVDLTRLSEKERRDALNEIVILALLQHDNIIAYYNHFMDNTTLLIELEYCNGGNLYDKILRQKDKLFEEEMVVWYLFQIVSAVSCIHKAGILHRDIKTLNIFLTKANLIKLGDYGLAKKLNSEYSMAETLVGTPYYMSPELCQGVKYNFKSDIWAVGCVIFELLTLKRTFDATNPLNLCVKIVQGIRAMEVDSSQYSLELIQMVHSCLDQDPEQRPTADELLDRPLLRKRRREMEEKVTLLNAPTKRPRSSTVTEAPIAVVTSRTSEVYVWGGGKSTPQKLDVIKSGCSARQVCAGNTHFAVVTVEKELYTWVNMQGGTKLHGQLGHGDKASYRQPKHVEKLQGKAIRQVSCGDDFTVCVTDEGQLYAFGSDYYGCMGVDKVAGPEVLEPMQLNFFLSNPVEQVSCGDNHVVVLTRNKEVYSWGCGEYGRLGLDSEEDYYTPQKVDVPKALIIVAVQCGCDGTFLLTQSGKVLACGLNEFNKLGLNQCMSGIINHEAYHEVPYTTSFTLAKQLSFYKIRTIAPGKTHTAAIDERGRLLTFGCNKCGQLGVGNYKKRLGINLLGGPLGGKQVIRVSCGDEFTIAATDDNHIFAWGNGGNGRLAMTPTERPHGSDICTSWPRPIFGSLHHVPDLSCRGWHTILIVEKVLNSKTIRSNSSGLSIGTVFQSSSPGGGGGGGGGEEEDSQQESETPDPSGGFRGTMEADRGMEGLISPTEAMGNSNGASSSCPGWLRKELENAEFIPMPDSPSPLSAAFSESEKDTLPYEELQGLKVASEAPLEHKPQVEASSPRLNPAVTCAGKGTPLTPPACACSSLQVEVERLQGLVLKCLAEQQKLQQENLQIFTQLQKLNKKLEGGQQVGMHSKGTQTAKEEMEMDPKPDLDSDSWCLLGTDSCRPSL
structure (smiles),measurement,setting,value
c1cnn2ncc(-c3ccnc(Nc4ccc5c(c4)OCCO5)n3)c2c1,inhibition,[1],20.5%
same,inhibition,[2],4.85%
same,inhibition,[3],20.4%
same,inhibition,[4],4.88%
same,inhibition,[5],15.4%
same,inhibition,[6],3.89%
same,inhibition,[7],4.5%
same,inhibition,[8],3.53%
same,inhibition,[9],6.49%
same,inhibition,[10],16.2%
